# Reference: PubChem BioAssay AID2283334 (EPA ToxCast)
# Inconclusive results are not listed. Active and inactive are the calls of the source. The calls were made as follows: active = hit-call score of the fitted dose curve at least 0.9, where 1 is the maximum; inactive = score below 0.9.
# Target: Grik1 (gene 29559) (UniProt P22756)
# Assay: NVS_IC_rKAR: NovaScreen (NVS) Ion Channel Assay for Kainic Acid Receptors (KAR)
# Method in brief: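 Radioligand displacement binding using rat forebrain membranes, 1 h incubation, filter-based scintillation counting. Screened in duplicate at 25 uM, with actives retested in concentration-response up to 50 uM; fitted against DMSO.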
# Chain of Grik1 (gene 29559) (P22756 whole entry, looked up): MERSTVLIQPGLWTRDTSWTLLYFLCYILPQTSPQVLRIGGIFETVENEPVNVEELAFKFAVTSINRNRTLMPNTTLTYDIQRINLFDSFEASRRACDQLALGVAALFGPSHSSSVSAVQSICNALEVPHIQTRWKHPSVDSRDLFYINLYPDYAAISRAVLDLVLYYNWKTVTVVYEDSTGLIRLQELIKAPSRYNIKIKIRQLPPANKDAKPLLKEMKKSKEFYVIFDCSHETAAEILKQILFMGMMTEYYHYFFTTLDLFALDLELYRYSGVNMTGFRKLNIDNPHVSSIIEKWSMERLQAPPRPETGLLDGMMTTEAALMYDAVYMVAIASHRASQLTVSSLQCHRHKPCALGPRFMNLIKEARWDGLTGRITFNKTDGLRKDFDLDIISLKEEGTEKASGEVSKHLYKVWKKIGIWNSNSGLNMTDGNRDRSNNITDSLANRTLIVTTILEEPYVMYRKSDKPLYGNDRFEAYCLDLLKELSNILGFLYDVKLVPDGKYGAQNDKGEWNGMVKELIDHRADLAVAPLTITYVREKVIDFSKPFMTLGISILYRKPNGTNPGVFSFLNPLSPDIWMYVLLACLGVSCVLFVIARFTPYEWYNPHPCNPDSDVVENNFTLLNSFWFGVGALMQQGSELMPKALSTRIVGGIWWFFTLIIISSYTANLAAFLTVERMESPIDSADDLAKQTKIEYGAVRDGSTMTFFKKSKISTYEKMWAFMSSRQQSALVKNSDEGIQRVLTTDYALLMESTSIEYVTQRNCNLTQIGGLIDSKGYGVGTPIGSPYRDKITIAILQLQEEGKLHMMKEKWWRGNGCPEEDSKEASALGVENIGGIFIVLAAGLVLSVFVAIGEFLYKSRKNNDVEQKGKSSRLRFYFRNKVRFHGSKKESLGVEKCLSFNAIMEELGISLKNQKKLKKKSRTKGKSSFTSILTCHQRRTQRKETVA
row,Structure (SMILES),AC50
1,CCCCCCCCCCCCCCCCCC(=O)O,1.4 µM (active)
2,CCCCCCC(C)OC(=O)COc1nc(F)c(Cl)c(N)c1Cl (configuration not stated),30.2 µM (active)
